This is an account of results in PubChem BioAssay.

Several values for one entry are separate records, joined by “and”; a condition that tells them apart may be missing. Identical values can stand only once. Records with an inconclusive call do not appear. Activity calls are given as the source filed them.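 Rule for the calls, unless noted: active = normalized viability below 100% at a tested concentration; inactive = the rest.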

Experiment [1] is described as follows: viability loss in pontine glioma line – cell-based, SU-DIPG-XXV, MIPE5.0, CellTiter-Glo, qHTS, dose response (AID 1347065; cut-off not given, nearly all actives have AC50 up to about 26 µM;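 note: cells exposed to compound for 48 hours before ATP readout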). The conditions noted are these: CellTiter-Glo ATP luminescence. (In general: ATP-based viability assays read luminescence as a measure of living cells.)
Experiment [2] in a line: SU-DIPG-VI glioma cell viability, MIPE4.0 library, CellTiter-Glo luminescence, qHTS (AID 1347066; cut-off not given, nearly all actives have AC50 up to about 30 µM;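 note: cells exposed to compound for 48 hours before readout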). As to conditions: CellTiter-Glo ATP luminescence.
Experiment [3] in a line: JHH-DIPG-1 glioma cell viability, MIPE5.0 library, CellTiter-Glo luminescence, qHTS (AID 1347067; cut-off not given, nearly all actives have AC50 up to about 26 µM;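 note: cells exposed to compound for 48 hours before readout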). As to conditions: JHH-DIPG-1 glioma viability, CellTiter-Glo ATP luminescence.
Experiment [4] is described as follows: SU-DIPG-XXV glioma cell viability, MIPE5.0 library, qHTS (AID 1347068; cut-off not given, nearly all actives have IC50 up to about 30 µM;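 for IC50: cells exposed to compound for 48 hours before viability readout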). For orientation: In qHTS, concentration-response curves come from the screen itself.
The nature of experiment [5]: phospholipid biosynthesis inhibitors in animal cells, primary screen, cell-based, LOPAC library, screen 4 (AID 1347384; call rule not given here). The conditions noted are these: phospholipid biosynthesis inhibition screen, at 10 µM.
Experiment [6] can be described thus: survival rescue of mitochondrial mutant cells in low glucose, primary screen, MELAS cybrids, Rieske KO mouse fibroblasts, CellTiter-Glo (AID 1508586;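 active = mean z-score across replicates of 1.96 or higher in either the MELAS or the Rieske mutant cell line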;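 note: z relative to plate mean and SD of compound and empty wells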).
Experiment [7] deals with NAD(+) hydrolase SARM1 (Homo sapiens) (UniProt Q6SZW1). In words: SARM1 TIR NADase inhibitors, cell lysate, NAD-Glo luminescence (AID 1508614;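 active = compound whose remaining NAD level is above about 45 nM, limit read from the data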;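 note: higher remaining NAD means stronger inhibition of SARM1 NADase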). As to conditions: SAM-TIR HEK293T lysate NADase, at 1 µM, stronger effect = higher value.
The target of experiment [8] is Mitogen-activated protein kinase 7 (Homo sapiens) (UniProt Q13164). In words: ERK5 transactivation activators in reporter cells, primary screen, cell-based, HTS (AID 1508626;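 active = luciferase signal above three times the same-plate solvent-only control wells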;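 note: luciferase driven by Gal4-ERK5 fusion binding five Gal4 sites before minimal TATA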). The conditions noted are these: HeLa Gal4-ERK5 transactivation, 18 h, at 5 µM, stronger effect = higher value.
A short description of experiment [9]: viability rescue of complex I mutant cybrids, primary screen, cell-based, galactose medium, ATP luminescence (AID 1645843;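 active = z-score of at least 1.8 in each of two replicates, scored against plate mean and spread of sample wells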;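 note: positive z means more ATP and so rescue of galactose-driven cybrid death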). The conditions noted are these: complex I mutant cybrid cells, 72 h, stronger effect = higher value.
The nature of experiment [10]: modifiers of HSF1 nuclear foci, imaging, Selleck Cancer Library (AID 1347162; in the data active = plate-normalised HSF1 focus index below about 0.46). The conditions noted are these: human cells, at 10 µM; SSMD: measured here: HSF1 foci SSMD mean; cell count: measured here: cell number; plate-normalised HSF1 focus index: stronger effect = lower value.
The nature of experiment [11]: ovarian cancer cell viability with rucaparib, profiling panel, oncology-focused library, rucaparib conditional (AID 1508598). The conditions noted are these: patient-derived ovarian cancer cells, CellTiter-Glo viability, 144 h, stronger effect = lower value.
[12] abbreviates: MELAS cybrid survival, CellTiter-Glo 48 h, stronger effect = higher value.
[13] abbreviates: Rieske KO mouse fibroblast survival, CellTiter-Glo 72 h.

Mitogen-activated protein kinase 7 (Homo sapiens), sequence (Q13164 whole entry, looked up, the tested form may be a part): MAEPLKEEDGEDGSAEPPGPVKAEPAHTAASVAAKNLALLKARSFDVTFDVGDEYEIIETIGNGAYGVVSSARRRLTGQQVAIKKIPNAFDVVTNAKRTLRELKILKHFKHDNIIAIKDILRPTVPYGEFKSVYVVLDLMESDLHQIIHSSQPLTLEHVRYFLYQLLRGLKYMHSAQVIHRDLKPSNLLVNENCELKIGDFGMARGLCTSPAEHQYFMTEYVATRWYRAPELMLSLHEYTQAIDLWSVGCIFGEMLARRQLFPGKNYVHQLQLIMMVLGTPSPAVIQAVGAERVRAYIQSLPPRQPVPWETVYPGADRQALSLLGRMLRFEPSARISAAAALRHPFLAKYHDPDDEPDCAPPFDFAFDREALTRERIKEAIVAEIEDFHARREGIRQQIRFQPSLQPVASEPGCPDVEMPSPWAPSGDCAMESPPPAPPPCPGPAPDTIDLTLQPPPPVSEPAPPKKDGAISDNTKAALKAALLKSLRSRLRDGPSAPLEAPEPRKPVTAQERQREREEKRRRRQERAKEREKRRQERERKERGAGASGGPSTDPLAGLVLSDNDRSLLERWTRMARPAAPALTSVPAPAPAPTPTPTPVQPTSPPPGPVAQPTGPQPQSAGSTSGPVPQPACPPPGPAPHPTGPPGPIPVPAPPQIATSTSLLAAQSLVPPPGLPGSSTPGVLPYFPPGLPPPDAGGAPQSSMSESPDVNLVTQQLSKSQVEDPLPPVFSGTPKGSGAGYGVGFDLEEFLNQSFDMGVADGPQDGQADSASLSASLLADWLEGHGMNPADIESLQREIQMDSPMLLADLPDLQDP
NAD(+) hydrolase SARM1 (Homo sapiens), sequence (Q6SZW1 whole entry, looked up, the tested form may be a part): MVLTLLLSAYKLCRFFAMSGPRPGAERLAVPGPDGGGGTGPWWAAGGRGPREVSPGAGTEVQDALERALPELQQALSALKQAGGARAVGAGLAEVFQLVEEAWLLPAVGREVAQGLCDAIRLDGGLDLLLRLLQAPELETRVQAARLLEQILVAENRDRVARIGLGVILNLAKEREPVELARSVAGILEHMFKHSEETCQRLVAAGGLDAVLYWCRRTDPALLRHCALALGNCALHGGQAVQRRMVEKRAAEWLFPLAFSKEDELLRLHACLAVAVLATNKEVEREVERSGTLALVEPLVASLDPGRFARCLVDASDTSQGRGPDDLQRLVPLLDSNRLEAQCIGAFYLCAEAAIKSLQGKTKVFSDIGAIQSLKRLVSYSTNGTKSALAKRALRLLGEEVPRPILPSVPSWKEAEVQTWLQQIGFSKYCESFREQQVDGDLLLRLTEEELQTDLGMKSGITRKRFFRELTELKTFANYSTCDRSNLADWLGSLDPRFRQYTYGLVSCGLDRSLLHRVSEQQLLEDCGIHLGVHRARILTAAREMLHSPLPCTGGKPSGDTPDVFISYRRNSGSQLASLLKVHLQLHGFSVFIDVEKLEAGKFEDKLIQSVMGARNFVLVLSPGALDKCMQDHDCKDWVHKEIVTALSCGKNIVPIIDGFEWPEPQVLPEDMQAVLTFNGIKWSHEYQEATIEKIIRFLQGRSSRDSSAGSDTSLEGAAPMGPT

`CN1CCC(=C2c3ccccc3CC(=O)c3sccc32)CC1`: the result in experiment [1], in experiment [2], in experiment [3], in [4] and in experiment [5] was inactive. The z-score in [6] (setting [12]) is -0.303 (inactive) and -0.251 (inactive) and -0.573 (inactive); in experiment [6] (setting [13]), -0.862 and -0.369 and 0.333. In experiment [7], the remaining NAD was 10 nM (inactive). Besides, the luciferase signal in experiment [8] was 76 AU (inactive).

Take `N[C@@H](Cc1ccc(O)c(O)c1)C(=O)O`: the compound was classed as inactive in [1], in experiment [2], in experiment [3], in experiment [4] and in [5]. Further, the z-score is -0.394 (inactive) and -0.26 (inactive) in [6] (setting [12]); 0.117 and -1.12 in [6] (setting [13]); -0.965 (inactive) and -1.59 (inactive) in experiment [9]. In experiment [7], the remaining NAD was 10 nM (inactive). Also, the luciferase signal in [8] was 72 AU (inactive).

As for `Cc1cc(C(C)(C)C)cc(C)c1CC1=NCCN1`, the result in experiment [1], in experiment [2], in experiment [3], in experiment [4] and in [5] was inactive. Further, the z-score in experiment [6] (setting [12]) was 0.304 (inactive) and -0.439 (inactive) and 0.446 (inactive); in experiment [6] (setting [13]), 0.616 and -0.336 and 0.511; in [9], -0.37 (inactive) and 0.085 (inactive). Besides, the remaining NAD in experiment [7] is 10 nM (inactive). Also, the luciferase signal in [8] is 44 AU (inactive).

As to `Cc1cc(C(C)(C)C)c(O)c(C)c1CC1=NCCN1`, the compound was classed as inactive in experiment [1], in experiment [2], in experiment [3], in experiment [4] and in experiment [5]. The z-score was -0.371 (inactive) and 0.43 (inactive) and 0.93 (inactive) in experiment [6] (setting [12]); 0.698 and 0.504 and 0.891 in experiment [6] (setting [13]); 0.16 (inactive) and -0.235 (inactive) and 0.51 (inactive) in experiment [9]. For the same compound, in [7], the remaining NAD was 10 nM (inactive). For the same compound, in experiment [8], the luciferase signal was 28 AU (inactive).

In the case of `CCN1CCCC1CNC(=O)c1cc(S(=O)(=O)CC)c(N)cc1OC` (stereo not given), the compound was called inactive in experiment [1], in experiment [2], in [3], in [4] and in [5]. Besides, the z-score in [6] (setting [12]) is -0.415 (inactive) and 0.449 (inactive); in [6] (setting [13]) it was 0.177 and 0.21; in experiment [9], 0.105 (inactive) and 0.58 (inactive) and -0.055 (inactive). In addition, the remaining NAD in experiment [7] was 10 nM (inactive).

For `Cc1cnc(NC(=O)C2=C(O)c3ccccc3S(=O)(=O)N2C)s1`, the result in experiment [1], in [2], in experiment [3], in experiment [4] and in experiment [5] was inactive. In addition, the z-score in experiment [6] (setting [12]) was -0.282 (inactive) and 0.497 (inactive) and -0.212 (inactive); in experiment [6] (setting [13]), 0.842 and 0.0996 and -0.732; in experiment [9], 1.35 (inactive) and 0.585 (inactive) and 0.515 (inactive). The remaining NAD in experiment [7] was 10 nM (inactive). The luciferase signal in experiment [8] is 52 AU (inactive).

Take `Cc1cc2c(C(C)C)c(O)c(O)c(C=O)c2c(O)c1-c1c(C)cc2c(C(C)C)c(O)c(O)c(C=O)c2c1O`: the AC50 (usually the midpoint of the concentration-response curve, whichever way the signal moves) in experiment [1] was 7.42 µM (active); in [2], 8.33 µM (active); in experiment [3] it was 2.95 µM (active). Moreover, in experiment [4], the IC50 (as a rule, the concentration that gives 50% inhibition) was 23.5 µM (active). In [10], this compound gave an SSMD of -10.3. In experiment [10], this compound displayed a cell count of 5460. Further, the plate-normalised HSF1 focus index in [10] was 0.468 (active). For the same compound, the result in [5] was inactive. Besides, the viability – broadly, a read-out of living cells in per cent, often relative to untreated cells – in experiment [11] (at 0.000305 µM, OCI-C5x cells, with rucaparib 10 µM, 100% = cells with rucaparib alone) was 113% (inactive); in [11] (at 0.000305 µM, OCI-C5x cells, without rucaparib) it was 130% (inactive); in experiment [11] (at 0.000305 µM, OCI-P5x cells, with rucaparib 20 µM, 100% = cells with rucaparib alone) it was 95.4% (active); in experiment [11] (at 0.000305 µM, OCI-P5x cells, without rucaparib) it was 103% (inactive); in [11] (at 0.00122 µM, OCI-C5x cells, with rucaparib 10 µM, 100% = cells with rucaparib alone), 115% (inactive); in [11] (at 0.00122 µM, OCI-C5x cells, without rucaparib), 120% (inactive). The viability is 95.6% (active) in experiment [11] (at 0.00122 µM, OCI-P5x cells, with rucaparib 20 µM, 100% = cells with rucaparib alone); 104% (inactive) in experiment [11] (at 0.00122 µM, OCI-P5x cells, without rucaparib); 119% (inactive) in experiment [11] (at 0.00488 µM, OCI-C5x cells, with rucaparib 10 µM, 100% = cells with rucaparib alone); 131% (inactive) in experiment [11] (at 0.00488 µM, OCI-C5x cells, without rucaparib); 96.5% (active) in experiment [11] (at 0.00488 µM, OCI-P5x cells, with rucaparib 20 µM, 100% = cells with rucaparib alone); 108% (inactive) in [11] (at 0.00488 µM, OCI-P5x cells, without rucaparib). Further, the viability was 113% (inactive) in experiment [11] (at 0.0195 µM, OCI-C5x cells, with rucaparib 10 µM, 100% = cells with rucaparib alone); 134% (inactive) in experiment [11] (at 0.0195 µM, OCI-C5x cells, without rucaparib); 101% (inactive) in experiment [11] (at 0.0195 µM, OCI-P5x cells, with rucaparib 20 µM, 100% = cells with rucaparib alone); 112% (inactive) in experiment [11] (at 0.0195 µM, OCI-P5x cells, without rucaparib); 110% (inactive) in experiment [11] (at 0.0781 µM, OCI-C5x cells, with rucaparib 10 µM, 100% = cells with rucaparib alone); 123% (inactive) in experiment [11] (at 0.0781 µM, OCI-C5x cells, without rucaparib). Moreover, the viability was 108% (inactive) in experiment [11] (at 0.0781 µM, OCI-P5x cells, with rucaparib 20 µM, 100% = cells with rucaparib alone); 116% (inactive) in [11] (at 0.0781 µM, OCI-P5x cells, without rucaparib); 128% (inactive) in experiment [11] (at 0.313 µM, OCI-C5x cells, with rucaparib 10 µM, 100% = cells with rucaparib alone); 144% (inactive) in [11] (at 0.313 µM, OCI-C5x cells, without rucaparib); 107% (inactive) in experiment [11] (at 0.313 µM, OCI-P5x cells, with rucaparib 20 µM, 100% = cells with rucaparib alone); 113% (inactive) in experiment [11] (at 0.313 µM, OCI-P5x cells, without rucaparib). Further, the viability in experiment [11] (at 1.25 µM, OCI-C5x cells, with rucaparib 10 µM, 100% = cells with rucaparib alone) was 110% (inactive); in experiment [11] (at 1.25 µM, OCI-C5x cells, without rucaparib), 148% (inactive); in [11] (at 1.25 µM, OCI-P5x cells, with rucaparib 20 µM, 100% = cells with rucaparib alone), 95.9% (active); in experiment [11] (at 1.25 µM, OCI-P5x cells, without rucaparib), 110% (inactive); in [11] (at 5 µM, OCI-C5x cells, with rucaparib 10 µM, 100% = cells with rucaparib alone), 130% (inactive); in [11] (at 5 µM, OCI-C5x cells, without rucaparib), 156% (inactive). For the same compound, the viability in experiment [11] (at 5 µM, OCI-P5x cells, with rucaparib 20 µM, 100% = cells with rucaparib alone) was 89.5% (active); in experiment [11] (at 5 µM, OCI-P5x cells, without rucaparib), 106% (inactive). Also, the luciferase signal in experiment [8] was 28 AU (inactive). Also, the z-score in [9] was -1.29 (inactive) and -0.705 (inactive).
